Here are results for three compounds from PubChem BioAssay.

Assay [1] concerns the target Cell division control protein 42 homolog (Homo sapiens) (UniProt P60953). Briefly: activated mutant Cdc42 GTP-binding inhibitors, dose response, biochemical, multiplex bead flow cytometry, Bodipy-FL-GTP (AID 1333;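 active means fitted half-maximal concentration within the tested dose range, moderate curve steepness, a statistically real signal drop, and little compound fluorescence or tag-binding interference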). Conditions: bead-based flow cytometry; series mostly up to 100 µM. On the technique in general: Flow cytometry measures light scatter and fluorescence of single cells or particles in a stream.

Assay [2] has the same target. Briefly: wildtype Cdc42 GTP-binding inhibitors, dose response, biochemical, multiplex bead flow cytometry, Bodipy-FL-GTP (AID 1334;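 active means fitted half-maximal concentration within the tested range, moderate curve steepness, significant signal drop, and little compound fluorescence or bead-linkage interference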). The note with it: bead-based flow cytometry, Bodipy-FL-GTP binding to GST-Cdc42; at 100 µM (top of the series) unless noted.
The target of assay [3] is GTPase HRas (Homo sapiens) (UniProt P01112). Description: inhibitors of GTP binding to wildtype Ras, dose response, biochemical, multiplex bead flow cytometry (AID 1335). Conditions: bead-based flow cytometry, Bodipy-GTP binding to GST-Ras; at 100 µM (top of the series) unless noted.
Assay [4] has as its system Ras-related protein Rab-7a (dog), GTP binding. Briefly: Rab7 GTP binding inhibitors, potency, dose response, biochemical, wildtype, multiplex bead flow cytometry (AID 1336; call rule not given here). Conditions: bead-based flow cytometry, fluorescent GTP binding to Rab7; series mostly up to 100 µM.
For assay [5], the target named is Ras-related C3 botulinum toxin substrate 1 (Homo sapiens) (UniProt P63000). Briefly: wildtype Rac1 GTP binding inhibitors, dose response, biochemical, multiplex bead flow cytometry (AID 1340;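 active means dose curve with midpoint inside tested range, moderate steepness, plateau gap beyond fit error, low compound glow and bead-link interference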). The note with it: GST-Rac1 beads, Bodipy-FL-GTP binding; at 100 µM (top of the series) unless noted.
The target of assay [6] is GTPase HRas (Homo sapiens) (UniProt P01112). Briefly: activated Ras mutant GTP binding inhibitors, dose response, biochemical, multiplex bead flow cytometry (AID 1341;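 active means dose-response curve with midpoint inside the tested range, moderate steepness, significant amplitude and little compound fluorescence or bead-attachment interference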;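 further: GST-tagged constitutively activated Ras mutant immobilized on beads and multiplexed with other GTPases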). The note with it: bead-based flow cytometry, Bodipy-FL-GTP binding; series mostly up to 100 µM.
Assay [7] can be described thus: yeast TOR pathway RPL19A-GFP modulators, primary screen, cell-based, S. cerevisiae, multiplex flow cytometry (AID 1862; in the data active means percent of DMSO control GFP below about 86%;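 further: lower values mimic rapamycin by blocking the RPL19A rise seen in DMSO cells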). The note with it: S. cerevisiae RPL19A-GFP strain, flow cytometry fluorescence, 3 h; at 10 µM; stronger effect = lower value.
Assay [8] in a line: modulators of MEP2-GFP levels in yeast, primary screen, S. cerevisiae, multiplex flow cytometry (AID 1867;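 active means GFP response, as percent of the DMSO control, above the screen-wide mean plus 3 SD, about 139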;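 further: median GFP channel fluorescence of barcode-gated MEP2-GFP cells measured by flow cytometry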). Conditions: S. cerevisiae MEP2-GFP strain, 3 h, at 10 µM, stronger effect = higher value, 100% means same as DMSO wells.
A short description of assay [9]: modulators of CIT2-GFP expression in yeast, primary screen, S. cerevisiae, GFP fusion, multiplex flow cytometry (AID 1870;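 active means percent response above a set limit, the screen-wide mean plus 3 SD, cut at about 130% in these data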;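 further: barcoded CIT2-GFP strain pooled with four other GFP strains with rapamycin as positive control; median GFP fluorescence per well over plate mean of DMSO wells so 100% = DMSO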). The note with it: 3 h, at 10 µM, stronger effect = higher value.
Assay [10] can be described thus: modulators of LAP4-GFP expression in yeast, primary screen, S. cerevisiae, multiplex flow cytometry (AID 1873;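 active means GFP signal, as percent of the solvent control, above the screen mean plus 3 SD, about 149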). Conditions: 3 h, at 10 µM, stronger effect = higher value.
Assay [11] in a line: modulators of AGP1-GFP expression in yeast TOR pathway, primary screen, cell-based, multiplex flow cytometry, S. cerevisiae (AID 1887;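 active means GFP signal above the screen-wide mean plus 3 SD, that is over about 124.5% of the solvent control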;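 further: AGP1-GFP fusion strain of S. cerevisiae within a five-strain barcoded multiplex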). Conditions: 3 h, at 10 µM, stronger effect = higher value.
Assay [12] can be described thus: inhibitors of CD8+ T cell-vesicle binding, pilot screen, LFA-1/ICAM-1 modulator project, MLPCN validation set, flow cytometry (AID 2523;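 active means response below a set limit, under 55% cells CD8-positive and vesicle-bound, and CD8 cells' 90th-percentile brightness under 279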;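 on vesicle binding response: mean PE anti-B7-1 fluorescence of CD8+ cells relative to row control; 100% = QL9-loaded vesicles with DMSO vehicle in the same plate row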). Conditions: 2C mouse CD8+ T cells, at 7 µM, stronger effect = lower value; double positive events: measured here: CD8+/vesicle+ event percentage.
Assay [13] has as its target Integrin beta-1 (Homo sapiens) + Integrin alpha-4 (Homo sapiens) (UniProt P13612+P05556). Briefly: inhibition of HUTS-21 binding to VLA-4, pilot screen, VLA-4 allosteric modulator project, U937 cells, HUTS-21 mAb, flow cytometry, validation set (AID 2674;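 active means inhibition above 50%, about 3 SD of the validation set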;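 further: antibody binding induced by the VLA-4 ligand LDV present at three times its Kd; 0% = LDV ligand with antibody and no compound and 100% = antibody without LDV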). Conditions: HUTS-21 LIBS mAb binding, at 6.7 µM, stronger effect = higher value, binding induced by LDV ligand.
A short description of assay [14]: superoxide lowering in aged yeast cells, pilot screen, validation compound set (AID 2706;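 active means superoxide response below 65% of plate, a cut near 3 SD across the whole screen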;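 further: yeast exposed to compound for one week at 30 degrees C before staining; 100% = mean of all compound wells on the same plate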). Conditions: S. cerevisiae aging, superoxide DHE fluorescence; at 10 µM; stronger effect = lower value.
Assay [15] addresses Beta-adrenergic receptor kinase 1 (Homo sapiens) (UniProt P25098). Description: GRK2 binders displacing RNA aptamer, biochemical, validation, human GRK2, bead flow cytometry (AID 488806;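 active means aptamer binding inhibition above 30%, about 3 SD of noise from non-fluorescent compounds; inactive means inhibition at or below 30%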). Conditions: bead-bound GRK2, FAM-aptamer displacement, at 10 µM, stronger effect = higher value.
In assay [16] the target is Beta-2 adrenergic receptor (Homo sapiens) (UniProt P07550). Briefly: beta2AR agonists driving receptor internalization, pilot screen, cell-based, FAP fluorogen, flow cytometry, validation set (AID 504459;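 active means percent response above 42, roughly 3 SD of non-fluorescent test compounds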;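 further: agonist-driven loss of surface beta2AR via internalization measured by FAP dye flow cytometry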). Conditions: Am2.2-beta2AR cells, FAP surface receptor flow cytometry; at 10 µM; stronger effect = higher value.
Assay [17] addresses AP-2 complex subunit beta (Homo sapiens) (UniProt P63010). Briefly: inhibitors of arrestin peptide binding to AP2, pilot screen, biochemical, validation set, GST-AP2 beads, flow cytometry (AID 504541;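 active means inhibition above 54%, about 3 SD of non-fluorescent compounds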;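 further: AP2 carries R879A mutation and is captured from E. coli lysate; bead-bound FITC arrestin peptide fluorescence measuring arrestin peptide binding to AP2; 0% = DMSO wells and 100% = excess unlabeled arrestin peptide control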). The note with it: FITC arrestin peptide, at 10 µM, stronger effect = higher value, AP2 beta2 appendage fragment, R879A mutant.
Assay [18] can be described thus: yeast V-ATPase proton transport modulators, S. cerevisiae, pHLuorin, HTS validation (AID 504600; in the data active means response above about 15%;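 further: plate controls were DMSO for no effect and reference compound for full effect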). The note with it: S. cerevisiae pHLuorin cytosolic pH, at 10 µM, stronger effect = higher value.
Assay [19] concerns anti-desmoglein-3 scFv antibody binding to human DSG3. Description: inhibitors of anti-DSG3 scFv binding to DSG3, pilot screen, biochemical, validation compound set, bead-based, flow cytometry (AID 588368;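 active means binding below the plate cutoff, the plate median minus 3 SD, with a reading above zero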;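 further: signal is the median channel fluorescence of bead-bound GFP antibody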). The note with it: Protein G beads, DSG3-Fc, scFv-GFP binding, at 10 µM, stronger effect = lower value.
Assay [20] can be described thus: inhibitors of fungal efflux pumps CDR1, CDR2, MDR1, pilot screen, validation compound set, multiplex, phenotypic (AID 588506;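 active means efflux inhibition above 0.42, the validation set average plus 4 SD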;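 further: Nile Red retained in cells so higher fluorescence means more efflux inhibition; 0 = negative control wells and 1 = enniatin B 25 µM full block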). The note with it: S. cerevisiae pump-expressing triplex, Nile Red efflux flow cytometry; at 10 µM; stronger effect = higher value; the pumps come from Candida albicans.
The target of assay [21] is ATP-binding cassette sub-family B member 6 (Homo sapiens) (UniProt Q9NP58). Description: ABCB6 transporter inhibitors, pilot screen, K562-ABCB6 cells, flow cytometry, validation set (AID 588550;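 active means inhibition above the screen-wide mean plus 3 SD, about 51%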;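 further: 0% = DMSO wells and 100% = benzethonium chloride 70 µM positive control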). The note with it: K562-ABCB6 porphyrin accumulation, 1 h, at 10 µM, stronger effect = higher value.
Assay [22] in a line: promoters of myeloid differentiation in arrested cells, primary screen, cell-based, GFP/MAC1 double positive, flow cytometry, validation set (AID 588685;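 active means differentiation response of at least 50%, scaled between solvent and reference control, from cells with both markers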;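 further: compound exposure lasts four days before antibody staining and flow analysis; 0% = DMSO wells and 100% = 5 µM fulvestrant positive control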). Conditions: ER-HoxA9 marrow cells, stronger effect = higher value, normalized: vehicle 0, fulvestrant 100.
Assay [23] in a line: RPL19A-GFP modulators, yeast TOR pathway, confirmation, cell-based, S. cerevisiae, flow cytometry, cherry picks, mother/daughter gates (AID 2270;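 active means GFP response below 50% of the DMSO control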). Conditions: S. cerevisiae RPL19A-GFP strain, 3 h, at 10 µM, stronger effect = lower value, 100 = same GFP as DMSO wells.
A short description of assay [24]: LAP4-GFP expression modulators in yeast, confirmation, cell-based, cherry picks, flow cytometry, mother/daughter gates (AID 2271;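 active means GFP response above 150% of the DMSO control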;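 further: ratio of sample to DMSO plate mean so 100% equals DMSO level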). Conditions: S. cerevisiae LAP4-GFP strain, 3 h, at 10 µM, stronger effect = higher value, 100 means same as DMSO control.
Assay [25] in a line: modulators of MEP2-GFP levels in yeast, confirmation, S. cerevisiae, flow cytometry GFP, cherry picks (AID 2272;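 active means GFP response above 150% of the DMSO control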;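 further: ratio of well signal to plate DMSO mean so 100% equals DMSO level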). The note with it: S. cerevisiae MEP2-GFP strain, 3 h, at 10 µM, stronger effect = higher value.
The nature of assay [26]: AGP1-GFP expression modulators, hit retest, confirmation, cell-based, flow cytometry, S. cerevisiae, cherry picks (AID 2273;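 active means GFP response above 150% of the DMSO level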;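 further: median GFP channel fluorescence over the whole cell population gate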). The note with it: S. cerevisiae AGP1-GFP strain, 3 h, at 10 µM.
A short description of assay [27]: modulators of CIT2-GFP expression in yeast, confirmation, S. cerevisiae, GFP fusion, cherry picks, mother/daughter gates (AID 2274;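 active means GFP response above 150% of the DMSO level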). The note with it: S. cerevisiae CIT2-GFP strain, flow cytometry, 3 h, at 10 µM, stronger effect = higher value.
Setting [28] is: measured here: daughter cell gate.
[29] abbreviates: measured here: mother cell gate.

Results filed as inconclusive are left out. For some of these results: Results with a measured potency or affinity are listed apart. The source made the active and inactive calls.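 How the source made its calls, unless noted: active means fitted half-maximal concentration within 10 nM to 100 µM, steepness 0.5 to 2, significant signal drop, low assay interference; inactive means the rest.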

Chain of GTPase HRas (Homo sapiens) (P01112 whole entry, looked up): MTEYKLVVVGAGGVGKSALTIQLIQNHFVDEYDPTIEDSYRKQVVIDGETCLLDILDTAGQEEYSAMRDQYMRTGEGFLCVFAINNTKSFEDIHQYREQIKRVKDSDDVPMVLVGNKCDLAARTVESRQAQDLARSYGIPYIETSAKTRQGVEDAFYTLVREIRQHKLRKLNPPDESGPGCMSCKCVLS
Chain of Cell division control protein 42 homolog (Homo sapiens) (P60953 whole entry, looked up): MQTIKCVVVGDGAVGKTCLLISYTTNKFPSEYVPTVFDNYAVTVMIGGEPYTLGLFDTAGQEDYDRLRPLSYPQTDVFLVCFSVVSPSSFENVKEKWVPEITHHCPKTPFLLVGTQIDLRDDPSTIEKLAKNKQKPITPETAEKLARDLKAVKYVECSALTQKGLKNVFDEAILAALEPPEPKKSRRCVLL
Chain of Beta-2 adrenergic receptor (Homo sapiens) (P07550 whole entry, looked up): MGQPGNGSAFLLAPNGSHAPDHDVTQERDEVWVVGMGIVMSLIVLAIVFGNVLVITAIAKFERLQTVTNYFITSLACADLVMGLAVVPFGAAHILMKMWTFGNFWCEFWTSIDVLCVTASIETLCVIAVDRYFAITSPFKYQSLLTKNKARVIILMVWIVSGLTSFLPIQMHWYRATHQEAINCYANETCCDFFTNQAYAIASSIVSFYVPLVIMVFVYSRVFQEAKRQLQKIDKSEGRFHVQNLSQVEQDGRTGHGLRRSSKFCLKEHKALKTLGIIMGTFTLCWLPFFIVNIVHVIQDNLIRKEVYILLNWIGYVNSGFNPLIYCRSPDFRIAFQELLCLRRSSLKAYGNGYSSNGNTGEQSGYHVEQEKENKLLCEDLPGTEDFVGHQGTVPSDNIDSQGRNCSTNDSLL
Chain of AP-2 complex subunit beta (Homo sapiens) (P63010 whole entry, looked up, the tested form may be a part, one chain of several): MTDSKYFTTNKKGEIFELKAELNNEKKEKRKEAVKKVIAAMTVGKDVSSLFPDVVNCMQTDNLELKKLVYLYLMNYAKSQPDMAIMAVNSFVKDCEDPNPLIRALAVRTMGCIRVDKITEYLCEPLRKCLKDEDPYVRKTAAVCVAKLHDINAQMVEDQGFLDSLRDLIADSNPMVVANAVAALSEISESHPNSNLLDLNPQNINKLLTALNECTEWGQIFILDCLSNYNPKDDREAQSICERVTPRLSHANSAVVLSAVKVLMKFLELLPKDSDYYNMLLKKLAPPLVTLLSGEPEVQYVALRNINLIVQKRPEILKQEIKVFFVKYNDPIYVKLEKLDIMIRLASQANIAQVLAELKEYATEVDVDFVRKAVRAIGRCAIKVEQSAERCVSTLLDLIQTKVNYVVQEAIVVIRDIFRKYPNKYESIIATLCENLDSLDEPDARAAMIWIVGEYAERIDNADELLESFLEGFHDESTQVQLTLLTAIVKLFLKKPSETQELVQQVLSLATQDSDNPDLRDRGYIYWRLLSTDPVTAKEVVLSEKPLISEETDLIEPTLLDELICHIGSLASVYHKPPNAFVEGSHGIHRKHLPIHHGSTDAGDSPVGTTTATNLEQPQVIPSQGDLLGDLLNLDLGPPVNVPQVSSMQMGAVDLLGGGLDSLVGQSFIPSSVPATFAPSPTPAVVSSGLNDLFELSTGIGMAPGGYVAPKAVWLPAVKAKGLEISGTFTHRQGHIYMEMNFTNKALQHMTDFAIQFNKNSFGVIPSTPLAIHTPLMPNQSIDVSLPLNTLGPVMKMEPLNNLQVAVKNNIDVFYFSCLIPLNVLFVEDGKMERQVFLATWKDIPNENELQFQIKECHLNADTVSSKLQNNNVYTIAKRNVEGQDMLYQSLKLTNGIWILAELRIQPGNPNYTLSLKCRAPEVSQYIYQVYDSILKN
Chain of ATP-binding cassette sub-family B member 6 (Homo sapiens) (Q9NP58 whole entry, looked up): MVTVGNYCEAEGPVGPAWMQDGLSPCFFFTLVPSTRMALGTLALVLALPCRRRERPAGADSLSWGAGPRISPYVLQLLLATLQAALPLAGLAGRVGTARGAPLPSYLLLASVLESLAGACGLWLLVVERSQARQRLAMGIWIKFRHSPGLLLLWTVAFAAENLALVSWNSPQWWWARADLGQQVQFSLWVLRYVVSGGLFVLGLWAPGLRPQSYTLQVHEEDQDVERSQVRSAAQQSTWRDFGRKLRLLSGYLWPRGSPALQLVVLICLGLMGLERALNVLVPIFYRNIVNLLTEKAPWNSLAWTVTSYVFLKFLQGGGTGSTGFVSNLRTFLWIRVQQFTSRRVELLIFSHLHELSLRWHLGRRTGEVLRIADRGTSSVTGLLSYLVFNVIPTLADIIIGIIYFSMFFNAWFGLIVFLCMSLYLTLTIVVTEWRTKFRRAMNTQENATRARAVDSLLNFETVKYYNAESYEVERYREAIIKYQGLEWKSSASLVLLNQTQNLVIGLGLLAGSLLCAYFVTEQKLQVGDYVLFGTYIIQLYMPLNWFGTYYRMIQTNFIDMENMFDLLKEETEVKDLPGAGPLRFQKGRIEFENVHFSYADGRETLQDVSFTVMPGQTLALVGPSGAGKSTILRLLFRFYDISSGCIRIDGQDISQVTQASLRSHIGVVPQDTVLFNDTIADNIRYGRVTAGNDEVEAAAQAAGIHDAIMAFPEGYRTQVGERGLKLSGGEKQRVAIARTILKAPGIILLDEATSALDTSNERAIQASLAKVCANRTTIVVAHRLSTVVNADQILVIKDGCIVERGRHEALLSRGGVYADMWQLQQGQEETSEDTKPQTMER
Chain of Integrin beta-1 (Homo sapiens) + Integrin alpha-4 (Homo sapiens) (P05556 whole entry, looked up): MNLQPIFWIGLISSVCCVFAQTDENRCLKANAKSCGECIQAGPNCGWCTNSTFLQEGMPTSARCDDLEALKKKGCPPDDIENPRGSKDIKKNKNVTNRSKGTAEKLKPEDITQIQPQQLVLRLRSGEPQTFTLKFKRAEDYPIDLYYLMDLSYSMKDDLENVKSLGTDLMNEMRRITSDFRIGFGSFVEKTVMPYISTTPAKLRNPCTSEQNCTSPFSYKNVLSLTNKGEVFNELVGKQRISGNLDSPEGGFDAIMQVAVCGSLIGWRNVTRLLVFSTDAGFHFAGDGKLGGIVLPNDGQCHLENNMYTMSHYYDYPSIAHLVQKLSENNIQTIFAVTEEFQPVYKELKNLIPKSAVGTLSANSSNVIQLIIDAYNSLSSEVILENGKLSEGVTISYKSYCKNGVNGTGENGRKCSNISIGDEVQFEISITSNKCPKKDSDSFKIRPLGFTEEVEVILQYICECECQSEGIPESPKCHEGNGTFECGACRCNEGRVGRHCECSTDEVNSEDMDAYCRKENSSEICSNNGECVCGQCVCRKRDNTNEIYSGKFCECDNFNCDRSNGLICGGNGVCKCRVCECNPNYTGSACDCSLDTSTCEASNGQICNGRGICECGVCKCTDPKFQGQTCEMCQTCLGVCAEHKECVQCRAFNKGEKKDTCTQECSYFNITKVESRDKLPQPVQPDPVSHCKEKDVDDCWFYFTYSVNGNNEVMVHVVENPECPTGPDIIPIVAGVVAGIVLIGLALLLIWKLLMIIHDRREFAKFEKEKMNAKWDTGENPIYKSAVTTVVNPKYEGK
Chain of Integrin beta-1 (Homo sapiens) + Integrin alpha-4 (Homo sapiens) (P13612 whole entry, looked up): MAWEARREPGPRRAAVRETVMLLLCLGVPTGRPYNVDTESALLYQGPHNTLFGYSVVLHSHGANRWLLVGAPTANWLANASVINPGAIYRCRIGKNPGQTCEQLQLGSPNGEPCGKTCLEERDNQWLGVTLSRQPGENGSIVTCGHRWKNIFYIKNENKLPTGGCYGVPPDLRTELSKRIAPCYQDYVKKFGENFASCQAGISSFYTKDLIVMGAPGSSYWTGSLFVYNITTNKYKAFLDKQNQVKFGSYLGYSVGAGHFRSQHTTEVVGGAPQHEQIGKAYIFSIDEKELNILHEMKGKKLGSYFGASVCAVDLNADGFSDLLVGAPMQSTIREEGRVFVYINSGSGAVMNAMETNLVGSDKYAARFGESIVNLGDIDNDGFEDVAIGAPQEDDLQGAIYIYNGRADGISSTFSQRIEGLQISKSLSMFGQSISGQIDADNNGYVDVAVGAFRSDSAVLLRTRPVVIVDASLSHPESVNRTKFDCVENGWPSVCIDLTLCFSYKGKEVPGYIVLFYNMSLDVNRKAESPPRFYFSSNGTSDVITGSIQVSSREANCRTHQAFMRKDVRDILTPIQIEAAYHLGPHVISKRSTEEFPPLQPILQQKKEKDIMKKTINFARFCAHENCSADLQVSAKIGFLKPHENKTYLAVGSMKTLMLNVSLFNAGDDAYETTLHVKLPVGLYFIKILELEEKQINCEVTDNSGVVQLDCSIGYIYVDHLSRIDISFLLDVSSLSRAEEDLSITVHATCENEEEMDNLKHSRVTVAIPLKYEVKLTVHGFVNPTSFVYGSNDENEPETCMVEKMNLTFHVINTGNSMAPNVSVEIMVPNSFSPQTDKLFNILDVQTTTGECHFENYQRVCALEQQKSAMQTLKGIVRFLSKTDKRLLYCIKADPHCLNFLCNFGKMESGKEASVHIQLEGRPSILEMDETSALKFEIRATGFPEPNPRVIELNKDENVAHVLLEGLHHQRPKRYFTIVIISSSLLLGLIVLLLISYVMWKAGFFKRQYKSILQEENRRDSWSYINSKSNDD

For the compound `COC(=O)C1=NN(C(=O)c2cccc(Br)c2)C(O)(c2ccc(Cl)cc2)C1` (stereo unspecified), the outcome in assay [1], in [4] and in [6] was inactive. Further, the fluorescence, percent of control (lower = inhibition) in assay [2] came out at 31.2%. The same compound yielded a GTP binding, percent of control in [3] of 79.1%. This compound also gave a GTP binding signal, raw median fluorescence (lower = inhibition) (MCF (arbitrary fluorescence units)) in assay [5] of 240. In addition, the percent of DMSO control GFP in assay [7] is 100% (inactive). In addition, the GFP response vs DMSO in assay [8] is 95.1% (inactive); in assay [10], 114% (inactive). The percent response of DMSO control in assay [9] is 97.8% (inactive). In addition, the GFP response, % of DMSO in [11] was 89.9% (inactive). For the same compound, the double positive events in assay [12] is 63.4%. In addition, the vesicle binding response in assay [12] was 223% (inactive). In addition, the inhibition (commonly the relative decrease from the control value, in per cent) in assay [13] was -83.5% (inactive); in [17] it was -11.3% (inactive); in assay [21], -2% (inactive). Moreover, the superoxide response (% of plate) in assay [14] is 93.4% (inactive). Also, in [15], the aptamer binding inhibition was 3% (inactive). Further, the response was -15.6% (inactive) in assay [16] and -0.27% (inactive) in [18]. Moreover, the binding (% of control) in assay [19] is 109% (inactive). Besides, in [20], the efflux inhibition (fraction of control) was -0.1 (inactive). Further, the differentiation response in assay [22] is 11% (inactive).
As to `Cc1ccc(OCCn2cc(C(=O)O)c3ccccc32)cc1`, the result in assay [1], in assay [4] and in assay [6] was inactive. Besides, the fluorescence, percent of control (lower = inhibition) in assay [2] came to 45.4%. Moreover, the GTP binding, percent of control in assay [3] amounted to 96.7%. In assay [5], this compound returned a GTP binding signal, raw median fluorescence (lower = inhibition) (MCF (arbitrary fluorescence units)) of 280.
Turning to `CCOC(=O)N1CCN(C(=O)CCc2ccc(S(=O)(=O)NCCc3ccccc3)cc2)CC1`, the compound was called inactive in assay [1], in assay [4] and in [6]. Also, the fluorescence, percent of control (lower = inhibition) in [2] is 48.3%. The compound also showed a GTP binding, percent of control in assay [3] of 57.7%. This compound also returned a GTP binding signal, raw median fluorescence (lower = inhibition) (MCF (arbitrary fluorescence units)) in assay [5] of 0. For the same compound, the GFP response vs DMSO in [23] is 99.3% (inactive); in assay [23] (setting [28]), 100%; in assay [23] (setting [29]), 97.8%; in [25], 101% (inactive). For the same compound, the results for the GFP response relative to DMSO in assay [24], in assay [24] (measured here: daughter cell gate response) and in assay [24] (measured here: mother cell gate response) were 95.3% (inactive), 99% and 94.4%, respectively. Besides, the GFP response, % of DMSO in [26] was 108% (inactive); in assay [27], 100% (inactive); in assay [27] (setting [28]) it was 101%; in assay [27] (setting [29]), 100%.
